In PubChem BioAssay (NCI):
About 79,000 compounds went through this panel and 15% of them were active in at least one assay; those are over-represented in the sample as a whole. Unmarked numbers belong to inactive results. Calls of active or inactive are those of the source. Cut-off read from the data, not from the text of the source: active = growth inhibition above about 70%; inactive = the rest.

What was measured:
[1] = NCI Yeast Anticancer Drug Screen. Data for the rad50 strain (AID 155);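 note: 0% = growth of vehicle-only cultures of the same strain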; details: S. cerevisiae rad50 strain growth inhibition, stronger effect = higher value; at 50.0 µM unless noted
In short: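 Inhibition values express reduced yeast growth in compound-treated cultures relative to vehicle-treated controls.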

[2] = NCI Yeast Anticancer Drug Screen. Data for the mec2-1 strain (AID 157); details: S. cerevisiae mec2-1 strain, stronger effect = higher value; at 50.0 µM unless noted
In short: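 Compounds were applied to mec2-1 yeast cells. Their growth was then compared with that of vehicle-treated cultures to give growth inhibition.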

[3] = NCI Yeast Anticancer Drug Screen. Data for the sgs1 mgt1 strain (AID 161);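 note: 0% = growth of cultures given vehicle only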; details: S. cerevisiae sgs1 mgt1 strain, stronger effect = higher value; at 50.0 µM unless noted
In short: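 Percent growth inhibition was derived by comparing compound-exposed mutant yeast with vehicle-exposed cultures. The strain carries alterations in DNA damage repair.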

[4] = NCI Yeast Anticancer Drug Screen. Data for the cln2 rad14 strain (AID 165);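 note: 0% = growth equal to vehicle treated cultures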; details: S. cerevisiae cln2 rad14 strain, stronger effect = higher value; at 50.0 µM unless noted
In short: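 Strain: cln2 rad14 yeast, altered in cell cycle control and DNA damage repair. Read-out: growth inhibition vs vehicle.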

[5] = NCI Yeast Anticancer Drug Screen. Data for the bub3 strain (AID 167); details: S. cerevisiae bub3 mutant strain, stronger effect = higher value; at 50.0 µM unless noted
In short: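 Steps: expose the mutant yeast strain to compound; grow alongside vehicle-treated cultures; measure growth; express inhibition against the vehicle cultures.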

[6] = NCI Yeast Anticancer Drug Screen. Data for the mlh1 rad18 strain (AID 175); details: S. cerevisiae mlh1 rad18 strain growth inhibition, stronger effect = higher value; at 50.0 µM unless noted
In short: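 A repair-deficient yeast strain is exposed to test compound, and growth is scored relative to vehicle-treated controls.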

Row | Structure (SMILES) | growth inhibition [1] [%] | growth inhibition [2] [%] | growth inhibition [3] [%] | growth inhibition [4] [%] | growth inhibition [5] [%] | growth inhibition [6]
1 | COc1ccc(C2=C(Cl)c3cc(OC)c(OC)cc3C2Cl)cc1 (stereo not given) | 14.8 | 22.6 | 21.2 | 11.8 | -0.45 | -41.6%
2 | C=C1C(=O)O[C@@H]2C[C@@H](C)[C@@H]3C=CC(=O)[C@@]3(C)[C@@H](OC(=O)CCCC(=O)O[C@H]3[C@@H]4C(=C)C(=O)O[C@@H]4C[C@@H](C)[C@@H]4C=CC(=O)[C@]43C)[C@H]12 | 50.1 | 49 | 57.6 | 31.1 | 58 | 34.9%
3 | O=c1oc2ccccc2cc1O | -12.2 | -4.5 | -6 | -28.9 | -18.3 | 27.1%
4 | COc1ccc(Cl)c2c(=O)c3ccccc3[nH]c12 | -3.45 | 7.65 | 2.5 | -35.1 | -12.3 | 12.8%
5 | COc1ccc2c(c1)Cc1cc(NC(C)=O)ccc1-2 | -4.55 | -11.2 | 21.5 | -47.9 | 4.1 | 13.1%
6 | CCCC1OC(c2cc3c(cc2Br)OCO3)OCC1CC (stereo not given) | -4.5 | -8.9 | 9.25 | 3.1 | 23.1 | -4.7%
7 | Cc1sc2ccccc2[n+]1CCC(=O)O | -23.1 | -14 | -38.6 | -72.8 | -14.8 | -7.65%
8 | C[C@H](C(=O)O)C(=O)NC(=O)N(Cc1ccccc1)N=O | -24 | -24.6 | -26.8 | 14.3 | -1.25 | -8.3%
9 | C/C(=C(/C)c1ccc(O)cc1)c1ccc(O)cc1 | -9.8 | -23.8 | 16.3 | 9.05 | 45.9 | 2.7%
10 | CCCCCCCCC1OC1CCCCCCCCOCC(O)CO (stereo not given) | 18.9 | -9.95 | -1.9 | -1.2 | -0.6 | -1.6%
11 | COc1ccc(-c2cc(=O)c3c(O)c(OC)c(O)cc3o2)cc1O | 24.8 | 14.9 | 37.5 | 22.9 | 37.5 | 17.1%
12 | CCCCCCCCCCCCCCCCCC(=O)CBr | 14 | 9.9 | 10.9 | -25.4 | 2.2 | 38.9%
13 | CCc1nnc2c(C)c(C)nc(C)n12 | 21.2 | 1.55 | -16 | -16.1 | 17.2 | 1.6%
14 | COc1cccc2c(SC)c(C)[nH]c12 | 14.9 | -0.4 | 18.8 | -0.05 | -19.8 | 14.8%
15 | C=C(C)[C@H]1C=C[C@@H](OC(=O)c2cccnc2)[C@@]23CO[C@@](C)([C@H](OC(=O)c4cccnc4)[C@@]4(OC(C)=O)C[C@H](C)[C@H](OCCC)[C@@H]4[C@H]2OC(C)=O)[C@H]13 | -11.2 | -6.1 | 27.4 | 35.4 | 22.6 | 79.8% (active)
16 | S=C(c1ccco1)N1CCOCC1 | 14.8 | 12 | 25.1 | 12.7 | 16.2 | 10.8%
17 | CC(=O)NC(C)c1ccccc1 (stereo not given) | -4.75 | 40.1 | 15.3 | -11.9 | -1.55 | 3.3%
18 | COC1CN(C(C)(C)C)C1 | 2.65 | 6.15 | -1.2 | 2.65 | 6.6 | 0.95%
19 | CC(=O)NC(C(=O)O)C(C)C (stereo not given) | 6.4 | -0.75 | -4.55 | -4.2 | 0.85 | 6.7%
20 | CC1(C)CSCC(C)(C)C(=N/N)/C1=N\N | 6.95 | 22.7 | -8.35 | 4.35 | -33 | -41.3%
